In PubChem BioAssay AID1159580 (chemical genetic matrix, 2015):
Where “and” joins values, the source holds several entries; their conditions need not be identical. Equal values may be shown once. Among all 5,500 compounds or so, about 2,000 (36%) were called active. Inconclusive results (about 18%) are left out. No stated cut-off is given here; in the data, active means normalized growth mostly below about 0.91 (no sharp cut-off); inconclusive means no clear call, values can overlap the other calls; inactive means mostly above about 0.92. The list shows a part of the results.

Assay: chemical genetic growth profiling, strain panel (AID 1159580);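 further: tested at 20 µM; growth read once vehicle control cultures reached saturation at 30 °C; 1 = growth at the plate median or of vehicle wells; lower values mean less growth of the strain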
Conditions: S. cerevisiae deletion strains, growth OD

Measured: normalized growth

CCS(=O)(=O)CCn1c([N+](=O)[O-])cnc1C
inactive: locus YAL013W, strain DEP1, hits give low values 1.03 | locus YAL021C, strain ccr4, hits give low values 0.999 | locus YAL026C, strain drs2, hits give low values 0.995 | locus YAL030W, strain snc1, hits give low values 1.01 | locus YBL061C, strain skt5, hits give low values 1.01 | locus YBR009C, strain hhf1, hits give low values 0.962 | locus YBR021W, strain FUR4, hits give low values 1.01 | locus YBR023C, strain chs3, hits give low values 0.998 | locus YBR171W, strain sec66, hits give low values 1 | locus YBR229C, strain ROT2, hits give low values 1.01 | locus YBR231C, strain swc5, hits give low values 1 | locus YBR279W, strain paf1, hits give low values 0.985 | locus YCL011C, strain gbp2, hits give low values 1 | locus YCL016C, strain dcc1, hits give low values 1.02 | locus YCL029C, strain bik1, hits give low values 1.01 | locus YCL061C, strain MRC1, hits give low values 1.01 | locus YCL069W, strain vba3, hits give low values 0.974 | locus YCR088W, strain abp1, hits give low values 0.986 | locus YDL005C, strain med2, hits give low values 1.01 | locus YDL035C, strain GPR1, hits give low values 1.04 | locus YDL040C, strain nat1, hits give low values 0.995 | locus YDL074C, strain BRE1, hits give low values 1.06 | locus YDL101C, strain DUN1, hits give low values 1.01 | locus YDL134C, strain PPH21, hits give low values 1 | locus YDL185W, strain tfp1, hits give low values 1.02 | locus YDL192W, strain arf1, hits give low values 1.01 | locus YDR001C, strain nth1, hits give low values 0.991 | locus YDR069C, strain doa4, hits give low values 0.977 | locus YDR101C, strain arx1, hits give low values 1.01 | locus YDR137W, strain rgp1, hits give low values 0.957 | locus YDR150W, strain NUM1, hits give low values 1.02 | locus YDR159W, strain sac3, hits give low values 0.965 | locus YDR162C, strain NBP2, hits give low values 1.02 | locus YDR195W, strain ref2 0.952 | locus YDR297W, strain sur2, hits give low values 1 | locus YDR318W, strain mcm21, hits give low values 1.04 | locus YDR334W, strain swr1, hits give low values 0.966 | locus YDR335W, strain msn5, hits give low values 0.993 | locus YDR388W, hits give low values 1.01 | locus YDR392W, strain spt3, hits give low values 1.02 | locus YDR502C, strain sam2, hits give low values 1.01 | locus YEL003W, strain gim4, hits give low values 0.995 | locus YEL037C, strain rad23, hits give low values 0.981 | locus YEL061C, strain CIN8 (second series), hits give low values 0.998 | locus YEL061C, strain CIN8, hits give low values 1.01 | locus YER015W, strain faa2, hits give low values 1 | locus YER016W, strain bim1, hits give low values 1.01 | locus YER110C, hits give low values 1.02 | locus YER111C, strain swi4, hits give low values 1.02 | locus YER155C, strain BEM2 (second series), hits give low values 0.99 | locus YER155C, strain BEM2, hits give low values 0.996 | locus YER167W, strain BCK2, hits give low values 1.05 | locus YFR010W, strain ubp6, hits give low values 0.967 | locus YGL078C, strain dbp3, hits give low values 1 | locus YGL086W, strain mad1, hits give low values 1.05 | locus YGL167C, strain pmr1, hits give low values 0.994 | locus YGL173C, strain kem1, hits give low values 1.02 | locus YGL227W, strain vid30, hits give low values 1 | locus YGL240W, strain doc1, hits give low values 0.977 | locus YGL248W, strain PDE1, hits give low values 1 | locus YGL253W, strain hxk2, hits give low values 0.997 | locus YGR078C, strain PAC10, hits give low values 1.03 | locus YGR135W, strain pre9, hits give low values 1.01 | locus YGR229C, strain SMI1, hits give low values 1.02 | locus YGR252W, strain gcn5, hits give low values 1.01 | locus YHR013C, strain ard1, hits give low values 1.04 | locus YHR027C, strain rpn1, hits give low values 1.01 | locus YHR030C, strain SLT2, hits give low values 1.01 and 0.981 | locus YHR079C, strain IRE1 (second series), hits give low values 1.02 | locus YHR079C, strain IRE1, hits give low values 0.957 | locus YHR094C, strain hxt1, hits give low values 1.01 | locus YHR129C, strain ARP1, hits give low values 1.01 | locus YHR142W, strain chs7, hits give low values 1.01 | locus YHR200W, strain rpn10, hits give low values 1.02 | locus YIL066C, strain RNR3, hits give low values 1.02 | locus YIL073C, strain SPO22, hits give low values 1.1 | locus YIL125W, strain kgd1, hits give low values 1.01 | locus YIR030C, strain dcg1, hits give low values 1.01 | locus YJL092W, strain hpr5, hits give low values 1 | locus YJL095W, strain BCK1 (second series), hits give low values 0.989 | locus YJL095W, strain BCK1, hits give low values 1.02 and 0.959 | locus YJL115W, strain asf1, hits give low values 0.98 | locus YJL129C, strain trk1, hits give low values 1 | locus YJL134W, strain LCB3, hits give low values 1.01 | locus YJL154C, strain vps35, hits give low values 0.984 | locus YJL164C, strain tpk1, hits give low values 1 | locus YJL166W, strain qcr8, hits give low values 0.996 | locus YJL168C, strain set2, hits give low values 1.01 | locus YJL187C, strain SWE1 (second series), hits give low values 1.01 | locus YJR043C, strain POL32, hits give low values 1.08 | locus YJR066W, strain TOR1, hits give low values 0.945
